Reference: article PMC4552634, “A New Set of Chemical Starting Points with Plasmodium falciparum Transmission-Blocking Potential for Antimalarial Drug Discovery” (PLoS ONE, 2015)
In all, about 13,000 compounds went through this assay and about 3,200 (25%) showed an effect of 50% or more. This is one part of the list.

What follows are compounds tested on P. falciparum stage V gametocytes. Conditions: 48 h, 5 µM; inhibitor.
Parameters: BacTiter-Glo ATP luminescence viability of purified stage V gametocytes in 384-well plates, per cent inhibition versus DMSO

SMILES	% Inhibition [%]
C=CCOc1ccc(Cc2cnc(N)nc2N)cc1CCC [TCMDC-137639]	-18.38
O=C(NCCc1ccc(O)cc1)n1c2ccccc2c2ccccc21 [TCMDC-138166]	-0.5781
O=C(c1cc(OC(F)(F)F)ccc1O)N1CCN(c2ccccc2)CC1 [TCMDC-141127]	10.35
O=C(Nc1ccc(Cn2ncc(N3CCNCC3)c(Cl)c2=O)cc1)Nc1ccc(-c2ccccc2)cc1 [TCMDC-141922]	-25.28
N=C(/N=C(/NCCCCCCN/C(=N\C(=N)Nc1ccc(Cl)cc1)N1CCOCC1)N1CCOCC1)Nc1ccc(Cl)cc1 [TCMDC-131813]	108.7
OC(CNCc1cccc(Oc2ccc(Cl)cc2)c1)c1cc(C(F)(F)F)cc(C(F)(F)F)c1 (centres unmarked) [TCMDC-140302]	49.58
O=C(CC1SC(N2N=C(c3cccs3)CC2c2ccccc2)=NC1=O)Nc1ccccc1F (centres unmarked) [TCMDC-124761]	0.7985
COc1ccc(Nc2nc(NCc3cccnc3)cc(-c3ccc(OC)cc3)n2)cc1 [TCMDC-133467]	9.957
CCc1c(C)nc2nc(Cc3cccc(F)c3)nn2c1N1CCN(c2ccccn2)CC1 [TCMDC-124593]	5.465
COc1ccc(-c2nnc(Sc3ccc(C#N)c([N+](=O)[O-])c3)n2CCC(C)C)cc1 [TCMDC-135601]	7.84
COCCNCc1ccc(-c2cccc(CNC3CCN(Cc4ccccc4)CC3)c2)cc1 [TCMDC-140482]	107.8
N#Cc1cccc(CN(Cc2ccc(Cl)c(Cl)c2)S(=O)(=O)c2cccc([N+](=O)[O-])c2)c1 [TCMDC-141594]	51.09
CC(=O)N(C)c1cccc(C(=O)Nc2cccc(-c3cccc(-c4nc5c(C)cccc5[nH]4)c3)c2)c1 [TCMDC-137071]	44.44
COc1ccc(C2c3ccccc3-c3nc(N)nc(N)c3C2C)cc1 (stereo not drawn) [TCMDC-137992]	31.51
CCCC(C)NC(=O)c1cnn(-c2ccc(C(C)(C)C)cc2)c1OCc1ccc(Br)cc1 (centres unmarked) [TCMDC-139598]	11.83
CN1CCCc2ccc(NC(=O)c3cc(-c4ccc(Cl)cc4)cs3)cc2C1 [TCMDC-133946]	39.01
CCN1CCN(C(=O)NC(C(=O)N2CCCC(COc3ccc(Cc4ccccc4)cc3)C2)c2cccs2)C(=O)C1=O (stereo not drawn) [TCMDC-139273]	35.06
CC(C)C[C@H]1C(=O)N[C@H](C2Cc3ccccc3C2)C(=O)N1[C@@H](C(=O)Nc1ccccc1OCc1ccccc1)c1ccc(F)cc1F [TCMDC-138775]	-10.16
Cc1[nH]cnc1Cc1ccc2c(c1O)c1ccccc1n2C [TCMDC-131955]	-82.46
Cc1cc2ncn(-c3ccnc(N4CCN(CCCN5CCCC5)CC4)n3)c2cc1C [TCMDC-136311]	9.256
N#Cc1ccc2c(c1)CCN(CCC1CCC(NC(=O)/C=C/c3ccc(F)c4ccccc34)CC1)CC2 (stereo not drawn) [TCMDC-139664]	-16.56
CCC(CC)CN1C(=O)C(c2ccccc2)(c2ccccc2)N=C1N [TCMDC-136491]	13.18

SMILES	% Inhibition [%]
O=C(N[C@@H](CC1CCCCC1)C(=O)NCCN1CCCC1)c1ccc(O)c(-c2ccc(Cl)c(Cl)c2)c1 [TCMDC-140830]	4.598
C=CCn1c(SCc2c(C)noc2C)nc2scc(-c3cccs3)c2c1=O [TCMDC-125027]	-8.905
Fc1ccc(C(OCC2CCCN(Cc3cccc4cccnc34)C2)c2ccc(F)cc2)cc1 (centres unmarked) [TCMDC-136044]	-14.61
COc1ccc2nccc([C@H](O)CN3CCC(NCc4nc5c(F)cccc5[nH]4)CC3)c2c1 [TCMDC-141062]	-21.41
Cc1cc(N[C@@H](CC(C)C)C(=O)Nc2ccccc2)nc(NCc2ccccc2C)n1 [TCMDC-134912]	-40.4
COc1ccc(NC(=O)c2ccc(NC(=O)c3ccc(Cl)cc3)cc2)cc1N1CCN(C)CC1 [TCMDC-138188]	5.64
CS(=O)(=O)c1cc2c(Nc3ccc(N4CCOCC4)cc3)c(C(N)=O)cnc2cc1Br.Cl [TCMDC-135826]	40.37
COc1ccc(C(=O)Nc2ccc3nc(N4CCCCC4)cc(C)c3c2)cc1[N+](=O)[O-] [TCMDC-125448]	-8.807
CCN1CCC(N(Cc2ccc(-c3ccc(C(F)(F)F)cc3)cc2)C(=O)Cn2c(SCc3cccc(F)c3F)cc(=O)c3ccccc32)C1 (stereo not drawn) [TCMDC-141301]	106.2
Cc1ccc(NC(=O)N2CCN(CCCCCNC(=O)/C=C/c3ccc(Cl)c(Cl)c3)CC2)cc1C [TCMDC-135732]	-3.92
O=C(/C=C/c1ccc(Cl)c(Cl)c1)N1CCC(CN2CCC(c3c[nH]c4ccccc34)C(O)C2)CC1 (centres unmarked) [TCMDC-139825]	-12.75
Cc1noc(C)c1-c1ccc(C(=C2CCCCCC2)c2ccc(O)cc2)cc1 [TCMDC-135873]	-11.65
NC1CCN(Cc2cccc(-c3ccc(-c4nc5ccc(C(F)(F)F)cc5[nH]4)cc3)c2)C1 (centres unmarked) [TCMDC-133837]	42.56
c1ccc(C(OCCC2CCN(Cc3cccc4cccnc34)CC2)c2ccccc2)cc1 [TCMDC-136047]	-51.83
CC1CN(Cc2ccccc2)CCN1c1ccc(NC(=O)c2cccs2)cc1 (centres unmarked) [TCMDC-135005]	31.52
CN1CCN(CCCN(Cc2cccc(-c3cccc(CNCc4ccc5c(c4)OCO5)c3)c2)C(=O)CCC2CCCC2)CC1 [TCMDC-140556]	67.58
CN1CCN(c2ccnc3ccc(NC(=O)Nc4ccc(Cl)c(Cl)c4)cc23)CC1 [TCMDC-139321]	12.28
COc1ccc(NC(=O)CCNc2cc(C)nc(Nc3ccccc3)n2)cc1 [TCMDC-134731]	16.78
CC(C)[C@H](NCC(=O)c1ccccc1)C(=O)O [TCMDC-131333]	52.78
O=C(Nc1ccnc2ccccc12)NC1CCN(Cc2ccccc2)CC1 [TCMDC-139643]	-13.5
O=C(/C=C/c1cccc(Cl)c1)Nc1ccc2nc(CN3CCCC3)ccc2c1 [TCMDC-135628]	-49.28
CCCc1cc(=O)[nH]c(-n2nc(C)cc2NC(=O)c2cc3ccccc3o2)n1 [TCMDC-124939]	13.85

SMILES	% Inhibition [%]
CC(C)CN1CCCN(Cc2cccc(NC(=O)c3cc4ccccc4s3)c2)CC1 [TCMDC-141869]	-90.88
O=C(Nc1cc(Cl)cc(Cl)c1)c1cc(Cl)c(=O)n(Cc2cccc(Cl)c2)c1 [TCMDC-123809]	-55.71
Nc1c2c(nc3ccc(NC(=O)CCCCCc4ccccc4)cc13)CCCC2 [TCMDC-139060]	-0.3465
O=S(=O)(c1cc2ccccc2s1)N(CCC(O)(C(F)(F)F)C(F)(F)F)Cc1cccc(O)c1 [TCMDC-133477]	95.75
CN1CCC(C(=O)Nc2ccc(-c3cccc(-c4nc5ccc(F)cc5[nH]4)c3)cc2)CC1 [TCMDC-132180]	28.01
CCCCCCOc1ccc(C(=O)N[C@H]2CCN(CCCCCNC(=O)/C=C/c3ccc(Cl)c(Cl)c3)C2)cc1 [TCMDC-139564]	40.4
Cc1c(C)c2c(c(C)c1O)CC[C@@](C)(C(=O)N1CCC(CCN3CCC(c4c[nH]c5ccccc45)CC3)CC1)O2 [TCMDC-139898]	69.88
Cc1cccc(CNc2nc(C)cc(N[C@@H](CC(C)C)C(=O)NCCOc3ccccc3)n2)c1 [TCMDC-134892]	-42.27
CN1CCCc2cc(NC(=O)C=Cc3ccc(-c4ccc(F)cc4F)o3)ccc2C1 [TCMDC-134051]	105.5
CCOc1ccc(/C=C/C(=O)Nc2cccc3c2CCN(C)C3)cc1 [TCMDC-139243]	3.869
CCN(CC)CCN(Cc1ccc(-c2ccc(C(F)(F)F)cc2)cc1)C(=O)Cn1c(SCc2ccc(F)cc2)nc(=O)c2ccccc21 [TCMDC-140983]	87.16
Cc1nnnn1-c1ccc(C(=O)N2CCC3(CC2)CN(Cc2ccc(Cl)c(Cl)c2)C(=O)O3)cc1 [TCMDC-141691]	-63.06
CCOC(=O)c1cc2c(CCN3C(=O)c4ccccc4C3=O)cn(C)c2cc1-c1ccncc1 [TCMDC-138099]	108.6
CC(=O)Nc1ccc(CN2CCc3ccc(NS(=O)(=O)c4cccc(OCc5ccc(Cl)cc5)c4)cc3CC2)s1 [TCMDC-132327]	4.938
C[C@H]1CN(Cc2cccc(-c3cc(CNC(=O)c4cccc(CC5CCN(C)CC5)c4)ccc3F)c2)CCN1C [TCMDC-136349]	103.8
O=S(=O)(c1ccccc1Cl)N1CCCCC(c2ccc(C(F)(F)F)cc2)=N1 [TCMDC-134532]	-26.8
CCCCNc1cc(C)nc(NCc2ccccc2)n1 [TCMDC-123663]	33.56
O=C(C=Cc1ccc(Cl)c(Cl)c1)NCCCCCN1CCC(CCNC(=O)/C=C/c2ccccc2)CC1 [TCMDC-139566]	81.69
COc1ccc(-c2ccc(NC(=O)c3ccc(F)cc3)cc2)cc1CNC(C)C [TCMDC-132515]	64.88
O=C(C=Cc1cn(-c2ccccc2)nc1-c1cccs1)N1CCN(c2ccncc2)CC1 [TCMDC-125063]	51.82
CCCNCc1ccc(-c2ccc(CN(Cc3cnc(C)cn3)C(=O)c3nn(-c4ccccc4)nc3C)cc2)nc1 [TCMDC-141548]	27.98
